# Measured values reported in PubChem BioAssay.
# Active and inactive are the calls of the source.
# How the values were obtained:
# [1] = A549 cell viability effects, profiling panel, calcein-AM fluorescence, 48 h, basal (AID 1162); settings: higher = more signal
# [2] = adipocyte viability effects, profiling panel, cell-based, 3T3-L1 adipocytes, calcein-AM fluorescence, 48 h, basal (AID 1163); settings: 3T3-L1 adipocytes viability, higher = more signal
# [3] = HepG2 cell viability effects, profiling panel, calcein-AM fluorescence, 48 h, basal (AID 1164); settings: higher = more signal
# [4] = MM1S cell viability effects, profiling panel, calcein-AM fluorescence, 48 h, basal (AID 1165); settings: higher = more signal;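 further: viability of MM1S multiple myeloma cells under basal unstimulated conditions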
# [5] = basal RPMI8226 viability, no added stimulus, profiling panel, cell-based, calcein-AM fluorescence, 48 h, PK04 Diversity Set (AID 1166); settings: RPMI8226 myeloma viability, higher = more signal;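 further: cells grown under basal conditions without added stimulus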
# [6] = basal HepG2 mitochondrial membrane potential changes, profiling panel, cell-based, JC-1 fluorescence, 24 h, 100 nL compound (AID 1167); settings: higher = more signal
# [7] = basal 3T3-L1 adipocyte mitochondrial potential changes, profiling panel, cell-based, JC-1 fluorescence, 3T3-L1 adipocytes, 24 h, 100 nL compound (AID 1168); settings: JC-1 mitochondrial fluorescence, higher = more signal, called active from +8 up or from −8 down
# [8] = basal RPMI8226 mitochondrial membrane potential changes, profiling panel, cell-based, JC-1 fluorescence, 24 h, 100 nL compound (AID 1169); settings: RPMI8226 myeloma, JC-1 mitochondrial potential fluorescence, higher = more signal
# [9] = basal MM1S mitochondrial membrane potential changes, profiling panel, cell-based, JC-1 fluorescence, 24 h, 100 nL compound (AID 1170); settings: higher = more signal
# [10] = A549 lung cancer cell viability effects, profiling panel, resazurin fluorescence, 24 h, PK04 Diversity Set (AID 1171); settings: higher = more signal, called active from +8 up or from −8 down
# Further: test concentration not given here.
Compound,z-score [1],z-score [2],z-score [3],z-score [4],z-score [5],z-score [6],z-score [7],z-score [8],z-score [9],z-score [10]
CCOC(=O)CCN1C(=O)[C@H]2[C@H]3[C@H](O)[C@H](O)CC(=NOCC(C)C)[C@@H]3CC[C@H]2C1=O,-0.0819,0.472,-0.194,0.268,-0.706,-1.05,-0.717 (inactive),0.562,0.104,-0.237 (inactive)
CSCC[C@@H]1NC(=O)CC=C[C@@H](C)COC(=O)[C@H](C)COC1=O,0.137,0.641,0.929,0.434,0.798,1.16,0.766 (inactive),0.0761,0.975,-0.365 (inactive)
CCN1C(=O)[C@H]2[C@H]3[C@H](O)[C@H](O)CC(=NO[C@@H](C)c4cc(-c5c(C)cc(C)cc5C)no4)[C@@H]3CC[C@H]2C1=O,0.165,0.335,-0.401,-0.807,-1.14,-1.38,-3.4 (inactive),0.473,-0.176,0.296 (inactive)
CCOC(=O)[C@H](CC(C)C)NC(=O)CCC1CC(OC(=O)NCCc2ccc(F)cc2)CC2(CCCC(COC(=O)NCCCN3CCCC3=O)O2)O1 (stereo not given in full),0.332,-1.03,0.0317,-0.528,-1.8,-0.556,-0.139 (inactive),-0.912,0.131,0.601 (inactive)
CCN1C(=O)[C@H]2[C@H]3[C@H](O)[C@H](O)CC(=NOC[C@@H](O)[C@H]4O[C@@H]5OC(C)(C)O[C@@H]5[C@H]4O)[C@@H]3CC[C@H]2C1=O,0.725,-0.532,0.282,0.388,0.12,0.0654,0.141 (inactive),0.71,-0.481,-0.794 (inactive)
COC(=O)[C@H](CCSC)NC(=O)CC=C[C@@H](C)CO,-0.493,-0.169,0.0826,-1.12,-0.581,0.705,-0.645 (inactive),-0.545,-1.62,-0.812 (inactive)
O=C1CCCC=C1C(O)COCc1ccccc1 (stereo not given),0.384,-1.41,-1.13,-0.265,0.729,-0.143,-0.649 (inactive),0.728,-0.0651,0.0235 (inactive)
C[C@H]1C=CCC(=O)OC[C@H](C)C(=O)N2CCC[C@H]2C(=O)OC1,-0.531,-1.21,-0.51,0.391,0.0245,0.291,-0.696 (inactive),-0.148,-0.828,0.283 (inactive)
COC(=O)[C@@H]1CC[C@H](C)[C@@H](c2ccc(C)cc2)N1C(=O)c1ccc(C=NOC[C@@H](O)[C@H]2O[C@@H]3OC(C)(C)O[C@@H]3[C@H]2O)cc1,0.685,-0.175,-0.827,-0.546,-0.525,-0.874,-0.269 (inactive),-1,-0.732,-0.089 (inactive)
C=CC[C@@H]1C=C[C@H](ON=C(C)CCN2CCCc3nc(C)c(C)cc32)[C@@H](CO)O1,0.226,-0.0137,0.0526,-2.03,-1.06,-0.276,0.0489 (inactive),-0.989,-0.455,-0.246 (inactive)
COC(=O)[C@H](C)NC(=O)CCC1CC(OC(=O)NCCc2ccc(F)cc2)CC2(CCCC(COC(=O)NCc3ccccc3)O2)O1 (stereo not given in full),-0.101,-0.0012,0.601,0.756,-0.484,0.995,0.553 (inactive),0.265,-0.579,0.896 (inactive)
CC(C)CON=C1C[C@@H](O)[C@@H](O)[C@@H]2[C@@H]3C(=O)N([C@@H](C)c4ccccc4)C(=O)[C@@H]3CC[C@@H]12,-0.398,-0.63,-0.829,-0.79,0.336,-0.889,-0.72 (inactive),0.638,-0.389,0.0092 (inactive)
C[C@@H]1CC[C@H]2C(=O)O[C@@H](COc3ccc(C(C)(C)C)cc3)CN2[C@H]1c1ccc(Br)cc1,0.255,-0.076,0.0944,-1.26,-0.794,-1.31,-1.16 (inactive),-0.16,0.455,1.71 (inactive)
CCOC(=O)CCN1C(=O)[C@H]2[C@H]3[C@H](O)[C@H](O)CC(=NOCC=C(C)CCC=C(C)C)[C@H]3CC[C@H]2C1=O,0.844,-1.23,0.536,0.345,0.15,0.572,0.408 (inactive),0.523,-1.44,-1.1 (inactive)
Cc1cc2c(nc1C)CCCCN2CC(O)CN1CCCc2nc(-c3ccc(Br)cc3)ccc21 (stereo not given),1.54,-0.829,1.62,0.322,-0.697,-0.814,-0.16 (inactive),0.357,-0.536,-0.379 (inactive)
CCOC(=O)[C@H](CC(C)C)NC(=O)CCC1CC(OC(=O)NCCc2ccc(F)cc2)CC2(CCCC(COC(=O)NCc3cccc4ccccc34)O2)O1 (stereo not given in full),-0.491,-0.679,-2.03,-3.43,-3.14,0.26,-0.0268 (inactive),0.219,-1.56,1.15 (inactive)
